This passage reports outcome and AC50 results from PubChem BioAssay (EPA / NIEHS).

The term AC50 denotes the concentration at which the activity in the assay is half-maximal.

Values joined by “and” are separate entries in the source; they are usually repeats but may differ in a detail not shown here. Equal entries are not always repeated. Results filed as inconclusive are left out. Some structures have more than one record in an assay (separate samples or runs), and their calls can disagree. Active and inactive are the calls of the source. Rule for the calls: active = hit-call score of the fitted dose curve at least 0.9, where 1 is the maximum; inconclusive = response in the unintended direction; inactive = score below 0.9.

Read-out in this assay: Cytochrome P450 2B6 (Homo sapiens) (UniProt P20813)
The assay can be described thus: CLD_CYP2B6_48hr: CellzDirect (CLD) Gene Expression Assay for xenobiotic metabolism (CYP2B6) at 48 hours (AID 2283699).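 Note: actives raise transcript level above DMSO so potency reflects induction.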 As for the experimental part:
CLD_48hr is a cell-based, multiplexed-readout assay that uses hepatocyte, a human liver primary cell, with measurements taken at 48 hours after chemical dosing in a 96-well plate.CLD_CYP2B6_48hr is one of 16 assay component(s) measured or calculated from the CLD_48hr assay. It is designed to make measurements of mRNA induction, a form of inducible reporter, as detected with chemiluminescence signals by Quantitative Nuclease Protection Assay (qNPA) technology.Data from the assay component CLD_CYP2B6_48hr was analyzed at the endpoint, CLD_CYP2B6_48hr, in the positive analysis fitting direction relative to DMSO as the negative control and baseline of activity. Using a type of inducible reporter, gain-of-signal activity can be used to understand changes in the reporter gene as they relate to the gene CYP2B6. Furthermore, this assay endpoint can be referred to as a primary readout. To generalize the intended target to other relatable targets, this assay endpoint is annotated to the cyp intended target family, where subfamily is xenobiotic metabolism.
Human hepatocyte cultures were treated daily for two consecutive days with fresh dosing solutions containing appropriate concentrations of the 320 ToxCast chemicals (chemical identities were blinded to CellzDirect and other ToxCast collaborators), vehicle control (0.2% DMSO), and positive control inducers as summarized in Table 1. Due to the large number of treatment groups and chemicals examined, the ToxCast chemicals were divided into two groups (spanning two independent cultures of hepatocytes from separate donor preparations (Hu778: ToxCast plates 1 and 2; Hu776: ToxCast plates 3 and 4). Each preparation of human hepatocyte cultures was treated with respective vehicle control, medium only control, set of six positive controls/reference chemicals for the five hepatic receptor pathways, and a subset of eight of the ToxCast chemicals (indoxacarb, pyrithiobac-sodium, norflurazon, cyhalofop-butyl, methomyl, thiram, acetochlor, and propiconazole). These replicate data, coupled with internal replicates designed within the blinded ToxCast chemical library, provided additional data to evaluate interindividual differences between hepatocyte preparations and their potential impact on chemical profiles.Cell morphology and integrity were evaluated using phase-contrast microscopy as an indicator of hepatocyte cell health (Tyson & Green, 1987). Cultures for each treatment group (i.e., media, vehicle [0.2% DMSO], positive control inducers [multiple concentrations], and the ToxCast chemicals [multiple concentrations]) were observed and cell morphology was assessed relative to vehicle control cultures at each harvest time point (0, 6, 24, or 48 h). […] Images were evaluated at the conclusion of the study to assess changes in cell integrity and account for the effects of chemical exposure on uncharacteristic changes in concentration-dependent gene expression profiles. The results from these determinations of apparent cytotoxicity were annotated (yes/no) alongside the corresponding qNPA data for reference.At the conclusion of each treatment period, hepatocyte cultures (96-well) were washed with 1 volume of HBSS, lysed by addition of 25 ul ArrayPlate lysis buffer (HTG, Tucson, AZ), and 70 ul/well of Denaturation Oil, denatured by incubation at 95C for 10 min, and frozen at approximately -70C until analysis by nuclease protection assay (qNPA) (Roberts et al., 2007). For qNPA analysis, cell lysates were thawed at 50C for approximately 30 min, qNPA probes were added, and samples were incubated at 95C for 10 min to begin the detection process by denaturing the target RNA, dissociating the duplexes and secondary structure hybridization. At the conclusion of the hybridization period, S1 nuclease reagent was added to each sample to digest all nonprotected nucleotides at 50C for 60-90 min. […]
Regarding `Fc1ccc(Oc2ccnc3cc(Cl)cc(Cl)c23)cc1`, the call was inactive.

On to `CCON=C(CC)C1=C(O)CC(c2c(C)cc(C)cc2C)CC1=O` (stereo not given), for which the compound was classed as inactive.

As to `OC(c1ccc(Cl)cc1)(c1cncnc1)c1ccccc1Cl` (stereo not given), the AC50 is 0.483 µM (active).

For the compound `N#CC(CCc1ccc(Cl)cc1)(Cn1cncn1)c1ccccc1` (stereo not given), the AC50 was 0.434 µM (active).

On to `O=C(O)c1nc(Cl)ccc1Cl`, for which the AC50 is 4.4 µM (active).

As for `COC(=O)C(C)Oc1ccc(Oc2ccc(Cl)cc2Cl)cc1` (stereo not given), the result was inactive and the AC50 is 20 µM (active).

Take `CC(Oc1ccc(Cl)cc1Cl)C(=O)O` (stereo not given): the call was inactive.

`COc1nc(C)nc(NC(=O)NS(=O)(=O)c2ccccc2Cl)n1`: the result was inactive.

In the case of `COC(=O)N(OC)c1ccccc1COc1ccn(-c2ccc(Cl)cc2)n1`, the result was inactive.

On to `Cc1cc(Cl)ccc1OCC(=O)O`, for which the compound was classed as inactive.

For the compound `C#CCOS(=O)OC1CCCCC1Oc1ccc(C(C)(C)C)cc1` (stereo not given), the AC50 was 2 µM (active).

`O=C(Nc1ccccc1)Nc1ccnc(Cl)c1`: the AC50 is 6.77 µM (active).

As to `Cc1c(F)c(F)c(COC(=O)C2C(/C=C(\Cl)C(F)(F)F)C2(C)C)c(F)c1F` (stereo not given), the AC50 is 4.39 µM (active).

As for `COc1cnc(OC)n2nc(NS(=O)(=O)c3c(OCC(F)F)cccc3C(F)(F)F)nc12`, the result was inactive.

Turning to `CCOC(=O)CC(SP(=S)(OC)OC)C(=O)OCC` (stereo not given), the outcome was inactive.

As to `CCc1nn(C)c(C(=O)NCc2ccc(C(C)(C)C)cc2)c1Cl`, the AC50 was 37.3 µM (active).

As to `COP(=S)(OC)Oc1nc(Cl)c(Cl)cc1Cl`, the AC50 was 7.69 µM (active).

`CC1COC(Cn2cncn2)(c2ccc(Oc3ccc(Cl)cc3)cc2Cl)O1` (stereo not given): the call was inactive.

Consider `Oc1ccccc1-c1ccccc1`, for which the AC50 is 8.64 µM (active).

On to `CC1=C(C(=O)Nc2ccccc2)SCCO1`, for which the AC50 was 20 µM (active).

Regarding `CCCCNC(=O)OCC#CI`, the outcome was inactive.

On to `CON(C)C(=O)Nc1ccc(Cl)c(Cl)c1`, for which the AC50 is 1.31 µM (active).

For `COc1nc(C)nc(NC(=O)NS(=O)(=O)c2ccccc2CCC(F)(F)F)n1`, the AC50 is 2.5 µM (active) and 990 nM (active) and 836 nM (active).

As for `N#Cc1nn(-c2c(Cl)cc(C(F)(F)F)cc2Cl)c(N)c1S(=O)C(F)(F)F` (stereo not given), the AC50 is 1.9 µM (active).

With `C=CCC1=C(C)C(OC(=O)C2C(C=C(C)C)C2(C)C)CC1=O` (stereo not given), the AC50 is 12.8 µM (active).

Take `CCOC(=O)C(Cl)Cc1cc(-n2nc(C)n(C(F)F)c2=O)c(F)cc1Cl` (stereo not given): the AC50 was 20 µM (active).

As to `CCCC1COC(Cn2cncn2)(c2ccc(Cl)cc2Cl)O1` (stereo not given), the AC50 is 1.89 µM (active).

In the case of `COC(=O)C=C(C)OP(=O)(OC)OC`, the AC50 is 0.0004 µM (active).

For `CCOc1cc(Oc2ccc(C(F)(F)F)cc2Cl)ccc1[N+](=O)[O-]`, the AC50 is 1.83 µM (active).

Take `O=C(O)COc1nc(Cl)c(Cl)cc1Cl`: the result was inactive.

With `COC(=O)c1ccccc1C(=O)OC`, the result was inactive.

On to `CC(C)C1(C)N=C(c2nc3ccccc3cc2C(=O)O)NC1=O` (stereo not given), for which the AC50 was 0.000357 µM (active).

Regarding `CN(C)C(=S)SSC(=S)N(C)C`, the outcome was inactive.

Regarding `CCOP(=S)(OCC)SCn1c(=O)oc2cc(Cl)ccc21`, the AC50 was 1.06 µM (active).

For the compound `C=CC1(C)OC(=O)N(c2cc(Cl)cc(Cl)c2)C1=O` (stereo not given), the outcome was inactive.

With `COc1ccc(C(c2ccc(OC)cc2)C(Cl)(Cl)Cl)cc1`, the AC50 is 6.44 µM (active).

As to `CCCCOC(=O)c1ccccc1C(=O)OCCCC`, the compound was called inactive.

Turning to `C=CCC1=C(C)[C@@H](OC(=O)[C@@H]2[C@@H](C=C(C)C)C2(C)C)CC1=O`, the AC50 is 4.38 µM (active).

Take `CCNc1nc(Cl)nc(NC(C)C)n1`: the AC50 was 3.97 µM (active).
